# This is a sample that favours compounds with a hit; in the whole collection about 3.2% have one here.
# FBPA coupling cs: counter-screen for Giardia aldolase inhibitors: coupling enzyme system. actives 0.67% (n = 290,000). activity change, negative = inhibition, % at 58.2 µM, hits read low. coupling enzyme system counterscreen, AmpLite Red fluorescence; in the data active = activity change below about -30%
#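 Compounds tested against the coupling enzymes alone at 57.5 uM final; readout was AmpLite Red fluorescence (525/598 nm) after 20 min at RT.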
# USP2a inh: USP2a (human) protease inhibition. USP2 core, Ub-CHOP2 coupled fluorogenic reporter, 485/531. Potency, µM (doses to about 38.3 µM), for the others: top-dose activity change, negative = inhibition, usual class: inhibitors. actives 0.01% (n = 330,000). AID 463254;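 also: potency is read from the fitted curve at half-maximal effect; plate controls were DMSO wells for no effect and full inhibition by NEM control for full effect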
#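 USP2 core (10nM final) preincubated 30min RT with compound in 20mM Tris-HCl pH 8.0, 2mM CaCl2, 2mM beta-mercaptoethanol, 0.05% CHAPS; 25nM Ub-CHOP2 plus 25nM reporter substrate added, fluorescence (Ex485/Em531) read after 60min.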
# GALK inhibitor: blocks human galactokinase activity. P51570. Purified GALK, Kinase-Glo residual ATP luminescence. Potency, µM (top dose mostly 57.5 µM), without a hit: at the top dose activity change, negative = inhibition, usual class: inhibitors. actives 0.007% (n = 270,000). AID 1868; also: potency is read from the fitted curve at half-maximal effect
#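 Kinase-Glo Plus luminescence measured ATP left after a 1 h room-temperature reaction. The reaction used 5 nM GALK, 100 uM galactose and 35 uM ATP at pH 8.0 (20 mM HEPES, 5 mM MgCl2, 60 mM NaCl, 1 mM DTT, 0.01% BSA).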
# USP1-UAF1 inh: blocks the human USP1/UAF1 deubiquitinase complex | Potency, µM (series often up to 57.1 µM), without a hit: at the top dose activity change, negative = inhibition, actives largely listed as inhibitors | recombinant USP1/UAF1, Ub-Rhodamine cleavage fluorescence | AID 743255 | actives 0.23% (n = 390,000); also: potency is read from the fitted curve at half-maximal effect; nearly all actives have a fitted effect of over 60% in size
#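 USP1/UAF1 complex at 1 nM was preincubated with compound for 15 min at room temperature, then Ub-Rho substrate (150nM final) was added. Fluorescence (480/540 nm) was read kinetically, 6 reads every 60 seconds.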
# PLK1 PBD inh: blocks phosphopeptide binding to human PLK1 polo-box domain; Potency, µM, inactives show max response, negative = inhibition, most hits filed as inhibitors; Plk1 PBD binding of FITC phosphopeptide, fluorescence polarization; P53350; actives 2.8% (n = 360,000); also: potency is read from the fitted curve at half-maximal effect; series mostly up to about 57 µM; nearly all actives have a fitted effect of over 65% in size
# VDR inh: vitamin D3 receptor (human) inhibition; P11473; VDR-SRC2-3 peptide fluorescence polarization, 2 h; Potency, µM, inactives show max response, negative = inhibition, actives largely listed as inhibitors; actives 0.93% (n = 400,000); also: potency is read from the fitted curve at half-maximal effect
# Target sequence (P11473 whole entry, looked up): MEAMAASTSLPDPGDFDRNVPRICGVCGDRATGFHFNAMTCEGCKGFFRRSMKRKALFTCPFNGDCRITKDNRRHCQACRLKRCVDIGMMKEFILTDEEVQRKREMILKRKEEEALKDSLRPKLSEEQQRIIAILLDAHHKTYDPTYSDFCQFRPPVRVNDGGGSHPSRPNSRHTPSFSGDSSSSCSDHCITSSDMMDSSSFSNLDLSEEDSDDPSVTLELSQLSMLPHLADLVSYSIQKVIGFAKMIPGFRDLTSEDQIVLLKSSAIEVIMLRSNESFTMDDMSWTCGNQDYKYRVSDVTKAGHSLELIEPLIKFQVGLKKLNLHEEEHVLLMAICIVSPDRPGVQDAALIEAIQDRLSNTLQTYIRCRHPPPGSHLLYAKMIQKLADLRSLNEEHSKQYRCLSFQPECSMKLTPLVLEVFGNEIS
#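 The screen uses fluorescence polarization to detect compounds that interfere with recruitment of the SRC2-3 coactivator peptide to VDR; plates are read after 2 h at room temperature.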
# Active calls of the source: *; ? = inconclusive; · = no result given; ! = a repeat was not active. Unless noted, calls follow the shape of the dose curve; as a rule, active = well fitted curve in the direction sought with a large enough effect; inconclusive = small, poorly fitted or top-dose-only effect, or another doubt; inactive = no such curve, though single readings can be large; an effect the other way counts as inactive or inconclusive. Unless noted, % is scaled to controls: 0 for no effect and ±100 for the full control effect.
SMILES,FBPA coupling cs,USP2a inh,GALK inhibitor,USP1-UAF1 inh,PLK1 PBD inh,VDR inh
NS(=O)(=O)c1ccc(NC(=S)NCc2cccc(Cl)c2)cc1,0.8,1.9%,-1.7%,-22.6%,-2.1%,-11.5%
O=C(NCCCN1CCOCC1)c1cc(S(=O)(=O)N2CCCCC2)ccc1Cl,·,·,·,-23.5%,-6.1%,·
CCOC(=O)c1ccc(NC(=O)C2CC3CCC2C3)cc1 (centres undefined),·,·,·,-12.6%,2.6%,-20.0%
COc1cc(/C=C2\C(=O)N(CCC#N)N=C2C)ccc1OCC(=O)Nc1ccccc1,0.6,4.2%,-0.2%,-20.4%,1.34µM*,?
Cc1cccc(Oc2nc3ccccn3c(=O)c2/C=C(\C#N)C(=O)NC2CCS(=O)(=O)C2)c1 (centres undefined),0.2,-2.0%,-2.5%,-4.5%,-1.0%,?
CCc1ccccc1NC(=O)Nc1ccc2snnc2c1,·,·,·,-31.6%,·,-8.5%
O=C1c2ccccc2CC1Sc1nnc(-c2ccccn2)o1 (centres undefined),3.2,-1.5%,9.6%,-6.4%,23.8µM*,?
CCCC1O[C@@H]2CC3C4CCC5=CC(=O)C=C[C@]5(C)C4C(OC(C)=O)C[C@]3(C)[C@]2(C(=O)COC(C)=O)O1 (some centres undefined),-2.1,-0.5%,-4.1%,-7.2%,18.9µM*,?
COc1cccc(C(=O)NC2CC3CCCC(C2)N3CC(=O)Nc2ccccc2)c1 (centres undefined),-35.7*,-1.5%,-3.1%,-20.2%,-19.4%,9.0%
CCc1nc(N2CCCC(C)C2)c2oc3ccccc3c2n1 (centres undefined),3.9,-6.3%,3.4%,-18.2%,15µM*,?
O=C1Nc2ccccc2/C1=C/c1cccnc1,-0.4,-3.4%,-3.3%,-5.9%,26.7µM*,?
CCOC(=O)C1(Cc2cccc(F)c2)CCN(CC(O)CO)CC1 (centres undefined),-0.3,0.2%,-0.4%,-12.7%,-0.8%,3.1%
CCOC(=O)C(C)Sc1nnc(Cc2cc(=O)[nH]c(=O)[nH]2)n1-c1ccc(Cl)cc1 (centres undefined),-2.0,1.6%,0.0%,-22.3%,21.2µM*,?
CC/C(C)=N/NC(=O)c1[nH]c2ccc(C)cc2c1-c1ccccc1,0.1,-0.5%,-1.0%,-25.0%,-8.8%,?
CCOc1ccc(Br)cc1C1=NN(C(C)=O)C(c2ccc([N+](=O)[O-])s2)O1 (centres undefined),-4.2,-2.4%,-2.8%,22.4µM*,-13.3%,9.0%
c1ccc2c(c1)OCC(c1nnc3sc(-c4ccc5c(c4)OCO5)nn13)O2 (centres undefined),0.3,3.6%,-0.2%,-9.1%,6.7µM*,?
COC(=O)C1C(O)C(C)C(O)C(C)(O)/C=C\C=C(/C)C(=O)Nc2c(C)c(OC(C)=O)c3c(c2O)C(=O)C(C)=C2OCOC(=C23)/C(C)=C/C(C)(O)C(O)C(C)C1O (centres undefined),-41.6*,6.2%,12.1%,?,-11.0%,-3.3%
O=C1CC(N2CCC(c3nc4ccccc4s3)CC2)C(=O)N1Cc1ccccc1 (centres undefined),2.9,3.9%,-0.2%,-21.7%,-2.6%,-3.2%
CCOc1ccc(-n2c(SCC(=O)Nc3ccccc3C)n[nH]c2=O)cc1,2.3,-0.6%,-1.2%,-0.1%,-10.9%,12.3%
CCC(c1nnc(SCC(=O)NCCc2ccc(Cl)cc2Cl)o1)N(C)C (centres undefined),0.4,2.9%,1.3%,3.7%,26.7µM*,-14.0%
O=C(c1ccc(S(=O)(=O)Cc2ccccc2F)c([N+](=O)[O-])c1)N1CCCC1,4.8,5.4%,5.3%,-9.9%,23.8µM*,-9.2%
CC(=O)N1CCN(c2ccc(NC(=O)c3ccc(OCc4ccccc4)cc3)cc2)CC1,-0.9,4.5%,2.9%,-20.1%,15µM*,28.2µM*
CCN(c1ccccc1C)S(=O)(=O)c1nnc(NC(=O)c2ccco2)s1,·,-0.4%,-2.3%,-21.1%,?,-19.0%
CCOC(=O)c1cnc2ccc(C)cc2c1Sc1ccccc1C(=O)OC,-24.7,5.0%,-5.1%,?,26.7µM*,-13.5%
CCC(c1nnc(SCC(=O)Nc2cc(C)on2)o1)N(C)C (centres undefined),·,0.9%,·,-13.1%,?,3.0%
SMILES,FBPA coupling cs,USP2a inh,GALK inhibitor,USP1-UAF1 inh,PLK1 PBD inh,VDR inh
Cc1cc(=O)oc2cc(OCC(=O)N3CCOCC3)ccc12,-0.9,3.6%,-1.7%,-9.4%,26.7µM*,-15.4%
CS(=O)(=O)N(CC(=O)N/N=C/c1cccc2c1OCCO2)c1ccccc1Br,2.7,0.9%,-6.6%,-18.5%,3.5%,2.1%
N=C1C(c2nc3ccccc3c(=O)[nH]2)=C(O)CN1CCc1ccccc1,1.3,0.794µM*,2.6%,-26.5%,4.8%,2.4%
O=C(c1ccco1)N1CCC[C@@]2(CCN(c3cccc(-c4ccccc4)c3)C2)C1,-0.2,·,·,·,·,28.2µM*
Cc1cccc2c1-c1sc(C(=O)Nc3cccnc3)cc1CO2,-1.5,1.0%,-0.2%,-29.4%,0.0%,11.3%
O=C(O)c1ccc(-n2cccc2/C=C2/NC(=O)N(c3cccc(Cl)c3)C2=O)cc1,1.6,2.0%,-1.8%,-9.7%,26.7µM*,-28.6%
CCN(CC(=O)Nc1ccc(NC(C)=O)cc1)c1ccc(C(F)(F)F)cn1,2.7,-0.4%,0.0%,-4.0%,-16.7%,-3.4%
COCCn1c(SCC(=O)Nc2cc(Cl)ccc2OC)nc2c([nH]c3ccccc32)c1=O,·,·,·,?,·,3.7%
COc1ccc(-c2c(C)n([O-])c3c([n+]2=O)CCCCC3)cc1,1.4,-0.6%,2.0%,-21.0%,-2.5%,8.8%
COC(=O)c1ccccc1NC(=O)C(C)Oc1ccccc1 (centres undefined),1.9,-1.2%,-1.4%,-19.4%,2.99µM*,?
Cc1cccc(C(CC(=O)NCCc2ccccc2)c2ccccc2)c1O (centres undefined),-0.2,1.6%,1.4%,-18.5%,-5.1%,2.3%
CCOC(=O)N1CC=C2C(C#N)=C(N)C(C#N)(C#N)[C@H](c3cccs3)C2C1 (some centres undefined),-0.1,1.9%,-4.6%,-25.2%,-13.6%,-8.5%
CC(=NNc1nc2ccccc2s1)c1ccncn1,·,·,·,-4.6%,-8.5%,-5.7%
Cc1cccc(C(=O)Nc2nnc(S(=O)(=O)N(C)Cc3ccco3)s2)c1,·,0.8%,-4.8%,-10.5%,?,89.1µM*!
Oc1cccc(C(=S)N2CCC(Cc3ccccc3)CC2)c1,-1.6,-6.6%,0.0%,-26.4%,21.2µM*,?
COc1cccc(N2CCN(C(=S)Nc3ccccc3)CC2)c1,-4.2,0.0%,-5.7%,-5.4%,-0.2%,-5.0%
NCCCC[C@@H](C(=O)N1CCNCC1)n1cc(CN)nn1,·,1.3%,·,-4.3%,-2.4%,-13.4%
CCCCN1CCc2c([nH]c3c(C)cccc23)C1=O,-9.5,-0.9%,2.4%,-13.2%,3.36µM*,14.1µM*
Cc1ccc(S(=O)(=O)N2CCCC(C(=O)O)C2)s1 (centres undefined),5.1,2.4%,0.7%,-4.0%,29.9µM*,-23.2%
O=C(O)c1cnc(-c2ccccc2)nc1Sc1ccc(Cl)cc1,17.4,1.2%,-5.6%,-5.0%,21.2µM*,-1.8%
Cn1c(=O)cc(OCC(=O)NCCCN2CCN(Cc3ccccc3)CC2)c2ccccc21,-1.1,1.4%,-4.3%,-21.8%,5.0%,-5.6%
Cc1nn2c(-c3cccc(NC(=O)CSc4nc5ccccc5o4)c3)nnc2c2ccccc12,7.4,-11.1%,3.0%,-23.8%,23.8µM*,-13.6%
COc1cc(C(=S)N2CCOCC2)ccc1OS(=O)(=O)c1ccccc1[N+](=O)[O-],2.9,1.7%,0.1%,?,15µM*,-20.1%
O=C(O)c1ccc(CSc2nnc(-c3ccco3)o2)cc1,12.8,-3.2%,0.9%,-15.1%,-2.4%,14.6%
CCOC(=O)COc1c(Br)cc(/C=C2\SC(=O)N(CC(=O)N3CCCC3)C2=O)cc1OC,2.5,5.2%,1.6%,-13.1%,16.8µM*,?
O=C1NC(=O)/C(=C/c2ccco2)N1,·,1.7%,·,·,·,-19.2%

# High-throughput results: PubChem BioAssay, National Center for Advancing Translational Sciences (NCATS)
